# Results from ChEMBL document CHEMBL4296182, “CO-ADD screening of NIH NCI Diversity Set V”.
# For part of these data: Entries with a potency or affinity are not part of this list.
# How the values were obtained:
# Staphylococcus aureus = assay: Antibacterial activity against Staphylococcus aureus MRSA ATCC 43300 (CO-ADD:GP_020); MIC in CAMBH media using NBS plates, by Resazurin F(560/590); type: functional; conditions: Concentration 20 uM, ASSAY_TEST Inhibition of Bacterial Growth, detection method Resazurin, Fluorescence (ex560/em590), MEDIA CAMHB, plate type 384well, CORNING #3640, time 18 hr
# Acinetobacter baumannii = assay: Antibacterial activity against Acinetobacter baumannii ATCC 19606 (CO-ADD:GN_034); MIC in CAMBH media using NBS plates, by Resazurin F(560/590); type: functional; conditions: Concentration 20 uM, ASSAY_TEST Inhibition of Bacterial Growth, detection method Resazurin, Fluorescence (ex560/em590), MEDIA CAMHB, plate type 384well, CORNING #3640, time 18 hr
# Escherichia coli = assay: Antibacterial activity against Escherichia coli ATCC 25922 (CO-ADD:GN_001); MIC in CAMBH media using NBS plates, by Resazurin F(560/590); type: functional; conditions: Concentration 20 uM, ASSAY_TEST Inhibition of Bacterial Growth, detection method Resazurin, Fluorescence (ex560/em590), MEDIA CAMHB, plate type 384well, CORNING #3640, time 18 hr
# Klebsiella pneumoniae = conditions: Concentration 20 uM; ASSAY_TEST Inhibition of Bacterial Growth; detection method Absorption (OD600); MEDIA CAMHB; plate type 384well; NBS; CORNING #3640; time 18 hr
# Candida albicans = conditions: 20 µM
# Cryptococcus neoformans = conditions: Concentration 20 uM; ASSAY_TEST Inhibition of Fungal Growth; detection method Resazurin; Absorption (OD600-OD570); plate type 384well; NBS; CORNING #3640
SMILES,Inhibition (Staphylococcus aureus) [%],Inhibition (Acinetobacter baumannii) [%],Inhibition (Escherichia coli) [%],Inhibition (Klebsiella pneumoniae) [%],Inhibition (Candida albicans) [%],Inhibition (Cryptococcus neoformans) [%]
O=C(Cn1ccc(=O)[nH]c1=O)Nc1nccs1,4.05,-8.5,10.86,12.12,0.84,-10.28
O=C1C(Cl)=C(O)C2(Cl)C(Cl)=C(Cl)C12Cl (stereo not given),15.05,13.34,5.55,11.98,9.34,-12.02
O=C(O)c1cnn2c(S)ncnc12,16.65,-14.23,9.48,8.17,-0.99,-3.32
Nc1cc(Nc2ccc(Br)cc2)nc(N)n1,4.17,10.22,-12.19,18.33,4.62,-4.88
NC(=O)c1cc(Br)cc(C2CCCCC2)c1O,12.02,-1.26,2.39,15.38,2.63,-10.76
Cc1cccnc1NC(=O)c1csnn1,5.73,-12.69,4.7,9.01,-1.09,-4.1
CCC(CC)NCCOC(=O)c1ccc([N+](=O)[O-])cc1,-1.24,-9.59,5.41,5.67,0.5,-8.44
O=C(O)c1ccccc1C(=O)Nc1ccccc1[N+](=O)[O-],3.12,5.2,12.47,12.98,4.76,-12.04
Cn1nc(SCc2ccccc2)c(=O)n(C(c2ccccc2)c2ccccc2)c1=O,19.74,-15.03,11.55,5.74,11,-0.62
O=C(O)c1nc2nc(Cl)c(Cl)nc2[nH]1,-9.71,8.37,0.88,10.97,3.92,-11.32
CCOC(=O)C(C#N)C(=N)C1C(=O)OC2CCCCC21 (stereo not given),5.44,-19.8,15.65,4.77,-2.13,-12.86
Cc1nc2nc(C(F)(F)F)[nH]c2nc1C,10.93,9.55,-5.58,7.77,3.03,-5.2
Cc1nc(NC(=N)N(C)C)nc(O)c1C,4.99,-6.08,5.79,6.63,0.54,-10.51
C=CCNC(=O)C1COc2ccccc2O1 (stereo not given),-8.47,-14.67,0.51,7.35,1.99,-7.01
CC(C)C(=O)Nc1cccnc1,-3.96,-12.43,9.68,6.6,0.24,8.85
c1ccc(/N=N/N2CCOCC2)cc1,10.43,-20.45,2.82,4.01,17.7,-10.19
Cc1c(O)cnc2nn(-c3ccccc3)c(=N)n12,11.23,10.25,2.75,9.94,3.98,-5.13
O=C(O)c1ccc2c(c1Nc1ccccc1)C(=O)c1ccccc1C2=O,9.32,-23.2,18.5,7,1.26,-10.37
CCOc1ccc(NC(=O)Nc2cc(C(C)C)ccc2C)cc1,-18.22,0.23,-12.49,0.84,0.78,21.16
Cc1ccc(/N=N\c2c(O)ccc3[nH]nnc23)cc1,-9.42,-9.08,4.02,11.98,13.2,-12.82
COc1cccc(/C=C2\CCc3ccccc3C2=O)c1,5.14,-13.61,8.53,8.43,9.78,-15.01
c1ccc2nc(NN=C3CCCCC3)ccc2c1,9.39,-16.84,10.6,9.11,3.78,-6.92
CCCCOc1ccc(OC(=O)Nc2cc(Cl)ccc2OC)cc1,13.88,6.78,2.93,11.91,0.59,-2.51
CSc1nc(N)c(C(=O)Nc2ccc([N+](=O)[O-])cc2)s1,3.88,5.85,8.19,8.8,7.49,-10.16
CCc1noc2cc(-c3ccccc3)n(C)c(=O)c12,-11.16,2.9,-6.9,8.09,1.75,-7.67

SMILES,Inhibition (Staphylococcus aureus) [%],Inhibition (Acinetobacter baumannii) [%],Inhibition (Escherichia coli) [%],Inhibition (Klebsiella pneumoniae) [%],Inhibition (Candida albicans) [%],Inhibition (Cryptococcus neoformans) [%]
NS(=O)(=O)c1ccc(/N=N/c2ccc(O)[nH]c2=O)cc1,-4.07,-21.96,14.83,2.74,3.25,-15.42
c1ccc(Sc2ncnc3ccccc23)cc1,3.09,-14.3,12.91,8.16,2.99,-14.16
N#Cc1ccc(NC2c3ccccc3CC2O)cc1 (stereo not given),-13.68,-7.5,-15.24,3.05,0.94,8.31
CN(C)c1ccc(/C=N/NC(=O)c2cnc3ccccc3c2)cc1,17.84,9.63,3.71,14.91,2.44,3.68
CC(=O)NCC1(O)CCCC(C)C1 (stereo not given),7.69,-13.88,5.11,9.82,1.28,-5.78
Cc1cc(O)cc2c1[C@H]1CC[C@]3(C)C(=O)CC[C@H]3[C@@H]1C=C2,24.45,13.8,29.29,-0.57,12.1,-1.77
O=C1c2ccccc2C(=O)c2[nH]cnc21,-4.2,-6.06,-19.22,13.37,6.65,21.89
O=c1nc(Nc2cccc(Cl)c2)oc2cc(Cl)oc(=O)c12,6.93,3.28,2.7,6.71,20.4,-13.47
C=CCN1CCN(c2ccncc2S(=O)(=O)N2CCN(C)CC2)CC1,11.93,5.76,5.47,7.93,-0.33,-11.5
Cc1nc2c(O)cccc2cc1CO,12.47,-18.52,6.1,7.86,-0.94,-5.84
CSc1nc2nc(C(O)c3ccccc3)nc-2c[nH]1 (stereo not given),9.64,6.4,-14.24,16.25,8.94,28.87
NC(=O)C1=CC2C3C=CC2(O)C(=O)OC3O1 (stereo not given),-0.72,9.98,-7.05,15.67,3.39,2.22
O=C1CSC(=S)N1/N=C/c1c[nH]c2ccc(Br)cc12,-3.88,11.83,4.81,26.71,19.6,-14.16
Nc1ccc(N/C(S)=N/c2ccccc2)cc1,15.05,4.29,7.29,5.43,1.8,-4.63
COC1C(=O)CCC2(CO2)C1(O)C1(C)OC1CC=C(C)C (stereo not given),-15.99,-18.89,14.59,5.17,9.99,-9.09
Clc1ccc(Oc2nc3c(Cl)cccc3s2)cc1Cl,12.48,12.9,4.52,1.06,1.36,-15.72
C=CCC(CC)C(=O)NC(=O)N1CCCc2ccccc21 (stereo not given),-2.1,11.89,-1.31,11.1,4.92,-1.85
O=C1OCC/C1=C\OCCCO/C=C1\CCOC1=O,-12.85,-4.57,-5.06,8.79,-0.38,-11.43
COc1ccc(CC(=O)c2ccc(O)cc2O)cc1 [ONONETIN],1.4,4.43,2.27,20.95,17.6,-13.72
CSC1=NC=C(C#N)C2=NC(c3ccc(Cl)cc3)NN12 (stereo not given),-1.38,5.14,-2.57,11.21,1.44,39.9
Nc1ccc(/C=C/c2ccc3ncccc3c2)cc1,-2.75,-9.02,3.29,1.77,2.51,-10.25
COc1cc2c(cc1OC)C(C1(O)CCCCC1)NCC2 (stereo not given),18.67,-1.81,15.36,-0.68,-2.01,-12.78
FC(F)(F)c1nc2nc(Cl)c(Cl)nc2n1CCCN1CCOCC1,14.57,9.11,-16.14,4.93,5.42,38.81
COc1ccc2c(c1)C(=O)C1NC(=O)NC(=O)C1(Br)N2 (stereo not given),19.24,-10.78,15.57,4.36,-1.05,-13.08
CC(C)N(Cc1ccccc1)S(=O)(=O)c1nc(C(C)(C)C)n[nH]1,14.24,7.66,0.73,17.58,0.76,-4.79
